Reference: PubChem BioAssay AID1159580 (chemical genetic matrix, 2015)
Where “and” joins values, the source holds several entries; their conditions need not be identical. Equal entries are not always repeated. Hit rate of the full screen: of about 5,500 compounds, about 2,000 (36%) were called active. Not shown: some 18% with an inconclusive outcome. Rule as the data show it: active = normalized growth mostly below about 0.91 (no sharp cut-off); inconclusive = no clear call, values can overlap the other calls; inactive = mostly above about 0.92. The list shows a part of the results.

Experiment: chemical genetic growth profiling, strain panel (AID 1159580);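 also: tested at 20 µM; growth read once vehicle control cultures reached saturation at 30 °C; 1 = growth at the plate median or of vehicle wells; lower values mean less growth of the strain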
Conditions: growth OD

Measured: normalized growth

CN(C)C(=O)C(CCN1CCC(O)(c2ccc(Cl)cc2)CC1)(c1ccccc1)c1ccccc1
inactive: S. cerevisiae deletion strains, locus YJR075W, strain HOC1, hits give low values 1.01 and 0.984 | S. cerevisiae deletion strains, locus YKL009W, strain mrt4, hits give low values 1.01 | S. cerevisiae deletion strains, locus YKL068W, hits give low values 1 | S. cerevisiae deletion strains, locus YKL085W, strain MDH1 (second series), hits give low values 1.01 | S. cerevisiae deletion strains, locus YKL085W, strain MDH1, hits give low values 1.01 | S. cerevisiae deletion strains, locus YKL160W, strain elf1, hits give low values 0.973 | S. cerevisiae deletion strains, locus YKL190W, strain CNB1, hits give low values 0.997 | S. cerevisiae deletion strains, locus YKR001C, strain vps1, hits give low values 1.01 | S. cerevisiae deletion strains, locus YKR026C, strain gcn3, hits give low values 0.997 | S. cerevisiae deletion strains, locus YKR091W, strain srl3, hits give low values 0.991 | S. cerevisiae deletion strains, locus YLL001W, strain dnm1, hits give low values 0.971 | S. cerevisiae deletion strains, locus YLL026W, hits give low values 0.987 | S. cerevisiae deletion strains, locus YLL041C, strain sdh2, hits give low values 1 | S. cerevisiae deletion strains, locus YLR027C, strain aat2, hits give low values 0.976 | S. cerevisiae deletion strains, locus YLR039C, strain RIC1, hits give low values 1.05 | S. cerevisiae deletion strains, locus YLR058C, strain SHM2, hits give low values 1 | S. cerevisiae deletion strains, locus YLR102C, strain apc9, hits give low values 1.01 | S. cerevisiae deletion strains, locus YLR113W, strain HOG1, hits give low values 0.988 | S. cerevisiae deletion strains, locus YLR221C, strain rsa3, hits give low values 1 | S. cerevisiae deletion strains, locus YLR258W, strain gsy2, hits give low values 0.995 | S. cerevisiae deletion strains, locus YLR262C, strain YPT6 (second series), hits give low values 1.03 | S. cerevisiae deletion strains, locus YLR262C, strain YPT6, hits give low values 0.991 | S. cerevisiae deletion strains, locus YLR268W, strain sec22, hits give low values 1.04 | S. cerevisiae deletion strains, locus YLR320W, strain mms22, hits give low values 0.932 | S. cerevisiae deletion strains, locus YLR330W, strain CHS5, hits give low values 0.993 | S. cerevisiae deletion strains, locus YLR342W, strain FKS1 (second series), hits give low values 0.946 | S. cerevisiae deletion strains, locus YLR342W, strain FKS1, hits give low values 0.955 | S. cerevisiae deletion strains, locus YLR357W, strain rsc2, hits give low values 0.994 | S. cerevisiae deletion strains, locus YLR370C, strain arc18, hits give low values 1 | S. cerevisiae deletion strains, locus YLR371W, strain rom2, hits give low values 1.01 | S. cerevisiae deletion strains, locus YLR384C, strain iki3, hits give low values 0.996 | S. cerevisiae deletion strains, locus YLR418C, strain cdc73, hits give low values 0.979 | S. cerevisiae deletion strains, locus YML016C, strain PPZ1, hits give low values 0.998 | S. cerevisiae deletion strains, locus YML032C, strain rad52, hits give low values 1.01 | S. cerevisiae deletion strains, locus YML120C, strain ndi1, hits give low values 0.993 | S. cerevisiae deletion strains, locus YML124C, strain tub3, hits give low values 1.01 | S. cerevisiae deletion strains, locus YMR058W, strain fet3, hits give low values 0.996 | S. cerevisiae deletion strains, locus YMR078C, strain ctf18, hits give low values 1.01 | S. cerevisiae deletion strains, locus YMR125W, strain sto1, hits give low values 1.02 | S. cerevisiae deletion strains, locus YMR129W, hits give low values 1 | S. cerevisiae deletion strains, locus YMR205C, strain PFK2, hits give low values 0.969 | S. cerevisiae deletion strains, locus YMR223W, strain ubp8, hits give low values 0.992 | S. cerevisiae deletion strains, locus YMR231W, strain pep5, hits give low values 0.985 | S. cerevisiae deletion strains, locus YMR263W, strain SAP30, hits give low values 1.01 and 0.992 | S. cerevisiae deletion strains, locus YMR307W, strain GAS1, hits give low values 0.941 and 0.992 | S. cerevisiae deletion strains, locus YNL067W, strain RPL9B, hits give low values 1.01 | S. cerevisiae deletion strains, locus YNL071W, strain lat1, hits give low values 0.975 | S. cerevisiae deletion strains, locus YNL128W, strain TEP1, hits give low values 1.01 | S. cerevisiae deletion strains, locus YNL153C, strain GIM3, hits give low values 1.01 | S. cerevisiae deletion strains, locus YNL175C, strain NOP13, hits give low values 1 | S. cerevisiae deletion strains, locus YNL183C, strain NPR1, hits give low values 0.939 | S. cerevisiae deletion strains, locus YNL197C, strain WHI3, hits give low values 0.987 | S. cerevisiae deletion strains, locus YNL209W, strain ssb2, hits give low values 1.01 | S. cerevisiae deletion strains, locus YNL224C, strain SQS1, hits give low values 1.04 | S. cerevisiae deletion strains, locus YNL233W, strain BNI4, hits give low values 1 | S. cerevisiae deletion strains, locus YNL248C, strain rpa49, hits give low values 0.988 | S. cerevisiae deletion strains, locus YNL250W, strain rad50, hits give low values 1.02 | S. cerevisiae deletion strains, locus YNL271C, strain bni1, hits give low values 1.02 | S. cerevisiae deletion strains, locus YNL298W, strain CLA4, hits give low values 1 | S. cerevisiae deletion strains, locus YNL307C, strain MCK1, hits give low values 0.994 | S. cerevisiae deletion strains, locus YNL322C, strain KRE1 (second series), hits give low values 0.993 | S. cerevisiae deletion strains, locus YNL322C, strain KRE1, hits give low values 1.01 | S. cerevisiae deletion strains, locus YNR049C, strain mso1, hits give low values 1 | S. cerevisiae deletion strains, locus YNR052C, strain pop2, hits give low values 1 | S. cerevisiae deletion strains, locus YOL006C, strain TOP1, hits give low values 1.01 | S. cerevisiae deletion strains, locus YOL012C, strain htz1 1.2 | S. cerevisiae deletion strains, locus YOL147C, strain pex11, hits give low values 1.01 | S. cerevisiae deletion strains, locus YOR001W, strain rrp6, hits give low values 0.982 | S. cerevisiae deletion strains, locus YOR061W, strain CKA2, hits give low values 0.995 | S. cerevisiae deletion strains, locus YOR069W, strain VPS5, hits give low values 1 | S. cerevisiae deletion strains, locus YOR070C, strain gyp1, hits give low values 0.996 | S. cerevisiae deletion strains, locus YOR080W, strain dia2, hits give low values 0.981 | S. cerevisiae deletion strains, locus YOR083W, strain WHI5 (second series), hits give low values 1.07 | S. cerevisiae deletion strains, locus YOR083W, strain WHI5, hits give low values 0.954 | S. cerevisiae deletion strains, locus YOR106W, strain vam3, hits give low values 1 | S. cerevisiae deletion strains, locus YOR136W, strain idh2, hits give low values 1 | S. cerevisiae deletion strains, locus YOR144C, strain elg1, hits give low values 1.01 | S. cerevisiae deletion strains, locus YOR184W, strain ser1, hits give low values 1.02 | S. cerevisiae deletion strains, locus YOR231W, strain MKK1, hits give low values 0.997 | S. cerevisiae deletion strains, locus YOR265W, strain rbl2, hits give low values 1 | S. cerevisiae deletion strains, locus YOR270C, strain vph1, hits give low values 0.996 | S. cerevisiae deletion strains, locus YOR290C, strain snf2, hits give low values 0.973 | S. cerevisiae deletion strains, locus YOR316C, strain cot1, hits give low values 1.01 | S. cerevisiae deletion strains, locus YPL051W, strain arl3, hits give low values 0.99 | S. cerevisiae deletion strains, locus YPL055C, strain LGE1, hits give low values 0.999 | S. cerevisiae deletion strains, locus YPL078C, strain atp4, hits give low values 0.971 | S. cerevisiae deletion strains, locus YPL106C, strain sse1, hits give low values 0.952 | S. cerevisiae deletion strains, locus YPL240C, strain hsp82, hits give low values 0.992 | S. cerevisiae deletion strains, locus YPL241C, strain CIN2, hits give low values 0.992 and 1 | S. cerevisiae deletion strains, locus YPL256C, strain CLN2, hits give low values 0.973 | S. cerevisiae deletion strains, locus YPR119W, strain clb2, hits give low values 1.01 | S. cerevisiae deletion strains, locus YPR141C, strain kar3, hits give low values 1.02 | S. cerevisiae deletion strains, locus YPR163C, strain tif3, hits give low values 1.03 | S. cerevisiae deletion strains, locus YPR167C, strain met16, hits give low values 1.01 | S. cerevisiae deletion strains, strain wtn01, hits give low values 1.02 | S. cerevisiae strains, strain wild type, hits give low values 0.993
